Results on four compounds are retold here after the supplement of paper PMC9694430.

Common to all, as to assay: thermal shift delta Tm vs DMSO control; higher = stronger stabilization (binding)
What all share (settings): 12.5 µM; protein concentration 2 µM

One test has as its system LOC_OS01G57100-cb003. An outline of the steps: (§1)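 The melting temperature shift given here is a triplicate mean, measured against protein that received only DMSO. Melting temperatures came from Boltzmann fits of differential scanning fluorimetry data on E. coli-expressed, purified rice kinase domain constructs. Each 19.5 μl well contained 2 μM kinase, 100 mM potassium phosphate pH 7.5, 150 mM NaCl, 10% glycerol, 5 × SYPRO Orange and compound in DMSO. Plates were scanned from 25°C to 95°C at 0.05°C/s.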

The test system of the next test is LOC_OS01G60330-cb001. An outline of the steps: as §1
A further test relates to LOC_OS01G60700-cb002. In outline: as §1
For the next test, the system named is LOC_OS01G63280-cb003. An outline of the steps: as §1
The test system of the next test is LOC_OS01G67340-cb003. An outline of the steps:
as §1

The next test deals with LOC_OS01G70970-cb002. In outline: as §1
A further test has as its system LOC_OS02G07810-cb001. An outline of the steps:
as §1

In the next test the test system is LOC_OS02G08530-cb003. In outline:
as §1

The next test has as its system LOC_OS02G14120-cb001. An outline of the steps:
as §1

The test system of the next test is LOC_OS02G17970-cb001. In outline: as §1
In another test the test system is LOC_OS02G45750-cb003. In outline:
as §1

The test system of another test is LOC_OS02G54510-cb004. An outline of the steps: as §1
A further test deals with LOC_OS03G04050-cb001. An outline of the steps:
as §1

A further test relates to LOC_OS03G12390-cb001. An outline of the steps: as §1
For another test, the system named is LOC_OS03G27990-cb004. An outline of the steps: as §1
A further test concerns LOC_OS03G50450-cb001. In outline: as §1
The subject of the next test is LOC_OS03G50810-cb003. In outline:
as §1

A further test relates to LOC_OS04G35114-cb001. In outline: as §1
The next test concerns T1, LOC_OS04G38480-cb003.
T1 sequence (whole entry): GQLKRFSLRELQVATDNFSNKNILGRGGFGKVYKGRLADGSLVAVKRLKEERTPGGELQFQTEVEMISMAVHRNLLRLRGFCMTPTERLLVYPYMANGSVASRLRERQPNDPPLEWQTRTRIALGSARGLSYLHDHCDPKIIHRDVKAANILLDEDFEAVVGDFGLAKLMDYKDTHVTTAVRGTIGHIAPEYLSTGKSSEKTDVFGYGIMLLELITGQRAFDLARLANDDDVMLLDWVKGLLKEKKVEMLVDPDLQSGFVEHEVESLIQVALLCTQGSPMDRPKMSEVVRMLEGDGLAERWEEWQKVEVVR
In outline:
as §1

A further test concerns T2, LOC_OS04G41100-cb001.
T2 sequence (whole entry): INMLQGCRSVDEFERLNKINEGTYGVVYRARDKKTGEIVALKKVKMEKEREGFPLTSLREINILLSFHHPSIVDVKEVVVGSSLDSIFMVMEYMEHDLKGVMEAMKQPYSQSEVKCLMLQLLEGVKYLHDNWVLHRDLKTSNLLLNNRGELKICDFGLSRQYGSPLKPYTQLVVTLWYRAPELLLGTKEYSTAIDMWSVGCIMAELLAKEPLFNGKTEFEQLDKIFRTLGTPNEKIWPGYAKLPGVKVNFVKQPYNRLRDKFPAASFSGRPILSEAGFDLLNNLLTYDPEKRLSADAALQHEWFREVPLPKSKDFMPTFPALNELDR
In outline:
as §1

As to `O=C(NOCCO)c1ccc2cncn2c1Nc1ccc(I)cc1F`, the “thermal shift delta Tm” value with LOC_OS01G57100-cb003 is 1.19 °C; in the test on LOC_OS01G60330-cb001, -0.56 °C; in the test on LOC_OS01G60700-cb002, 0.86 °C; in the test on LOC_OS01G63280-cb003, 0.2 °C; in the test with LOC_OS01G67340-cb003, -0.68 °C; in the test on LOC_OS01G70970-cb002, -0.05 °C. The “thermal shift delta Tm” value with LOC_OS02G07810-cb001 was 1.14 °C; in the test with LOC_OS02G08530-cb003, 0.47 °C; in the test with LOC_OS02G14120-cb001, -1.25 °C; in the test with LOC_OS02G17970-cb001 it was 1.62 °C; in the test with LOC_OS02G45750-cb003 it was 0.53 °C; in the test on LOC_OS02G54510-cb004, 0.01 °C. Further, the “thermal shift delta Tm” value in the test on LOC_OS03G04050-cb001 is 0.75 °C; with LOC_OS03G12390-cb001 it was -0.37 °C; in the test with LOC_OS03G27990-cb004, 0.29 °C; in the test with LOC_OS03G50450-cb001 it was -0.24 °C; in the test with LOC_OS03G50810-cb003, 0.06 °C; with LOC_OS04G35114-cb001 it was -0.73 °C. Moreover, the “thermal shift delta Tm” value was -1.85 °C with LOC_OS04G38480-cb003 and 0.39 °C with LOC_OS04G41100-cb001.
In the case of `Cc1[nH]nc2ccc(-c3cncc(OC[C@@H](N)Cc4ccccc4)c3)cc12`, the “thermal shift delta Tm” value was determined as 1.88 °C in the test on LOC_OS01G57100-cb003; 0.68 °C in the test on LOC_OS01G60330-cb001; 1.01 °C in the test with LOC_OS01G60700-cb002; 0.26 °C with LOC_OS01G63280-cb003; 1.12 °C in the test on LOC_OS01G67340-cb003; 0.36 °C in the test with LOC_OS01G70970-cb002. Also, the “thermal shift delta Tm” value in the test on LOC_OS02G07810-cb001 was determined as 1.05 °C; in the test with LOC_OS02G08530-cb003 it was 2.68 °C; with LOC_OS02G14120-cb001, 3.18 °C; in the test on LOC_OS02G17970-cb001, 0.41 °C; in the test with LOC_OS02G45750-cb003, 2.29 °C; in the test with LOC_OS02G54510-cb004 it was 0.14 °C. Besides, the “thermal shift delta Tm” value came out at 0.35 °C with LOC_OS03G04050-cb001; 3.08 °C with LOC_OS03G12390-cb001; 0.34 °C in the test on LOC_OS03G27990-cb004; 0.59 °C in the test with LOC_OS03G50450-cb001; 1.41 °C in the test with LOC_OS03G50810-cb003; 1.06 °C in the test on LOC_OS04G35114-cb001. Moreover, the “thermal shift delta Tm” value worked out at 0.62 °C with LOC_OS04G38480-cb003 and 1.9 °C with LOC_OS04G41100-cb001.
As for `N#CC(=C(/N)Sc1ccccc1N)/C(C#N)=C(\N)Sc1ccccc1N`, the “thermal shift delta Tm” value with LOC_OS01G57100-cb003 is -0.44 °C; in the test with LOC_OS01G60330-cb001 it was 2.17 °C; with LOC_OS01G60700-cb002, 0.48 °C; in the test on LOC_OS01G63280-cb003, 2.36 °C; with LOC_OS01G67340-cb003 it was 0.77 °C; in the test on LOC_OS01G70970-cb002, 0.62 °C. In addition, the “thermal shift delta Tm” value in the test with LOC_OS02G07810-cb001 was 1.33 °C; in the test on LOC_OS02G08530-cb003, 1.04 °C; with LOC_OS02G14120-cb001 it was 0.63 °C; in the test with LOC_OS02G17970-cb001, 0.85 °C; in the test on LOC_OS02G45750-cb003 it was 0.68 °C; in the test on LOC_OS02G54510-cb004, -0.59 °C. The “thermal shift delta Tm” value in the test with LOC_OS03G04050-cb001 is 0.78 °C; with LOC_OS03G12390-cb001 it was 1.33 °C; in the test on LOC_OS03G27990-cb004, 0.63 °C; in the test on LOC_OS03G50450-cb001, 0.62 °C; in the test on LOC_OS03G50810-cb003, 0.78 °C; with LOC_OS04G35114-cb001, -0.47 °C. The “thermal shift delta Tm” value in the test on LOC_OS04G38480-cb003 was -1.15 °C; with LOC_OS04G41100-cb001 it was 0.28 °C.
Turning to `N#Cc1ccc2ncnc(NCCc3ccccc3)c2c1` [Senexin A], the “thermal shift delta Tm” value is -0.12 °C with LOC_OS01G57100-cb003; 0.74 °C in the test on LOC_OS01G60330-cb001; -0.36 °C with LOC_OS01G60700-cb002; 0.25 °C in the test on LOC_OS01G63280-cb003; 0.38 °C in the test on LOC_OS01G67340-cb003; 0.3 °C in the test on LOC_OS01G70970-cb002. Further, the “thermal shift delta Tm” value with LOC_OS02G07810-cb001 is -0.71 °C; in the test with LOC_OS02G08530-cb003 it was 2.47 °C; in the test on LOC_OS02G14120-cb001 it was 2.47 °C; with LOC_OS02G17970-cb001, 0.28 °C; with LOC_OS02G45750-cb003 it was 1.15 °C; in the test on LOC_OS02G54510-cb004 it was 0.03 °C. Besides, the “thermal shift delta Tm” value turned out to be 0.34 °C with LOC_OS03G04050-cb001; 1.84 °C in the test with LOC_OS03G12390-cb001; 0.37 °C in the test on LOC_OS03G27990-cb004; 0.68 °C in the test on LOC_OS03G50450-cb001; 0.83 °C with LOC_OS03G50810-cb003; 1.3 °C with LOC_OS04G35114-cb001. The “thermal shift delta Tm” value amounted to 1.69 °C in the test on LOC_OS04G38480-cb003 and 0.25 °C in the test with LOC_OS04G41100-cb001.
